According to PubChem BioAssay (NCI):
Compounds without any hit were thinned out: in the full panel of roughly 83,000, 20% have a hit.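 Growth was measured after 48 h exposure to one concentration of compound in 96-well plates. Values under 10 count as active.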 Values without a mark were called inactive. Calls of active or inactive are those of the source.

The molecules below were run on MCF7 breast (assay: NCI-60 one-dose screen, 48 h (100 = growth as untreated, 0 = no growth, -100 = all killed)). Conditions: 10 µM.

SMILES	growth
COC[C@@H](CC(C)C)N=C1N/C(=C\c2ccc3ncsc3c2)C(=O)N1C	-23.3% (active)
COc1ccccc1[C@H]1C(C(=O)c2ccc(O)cc2)C2(N[C@@H]1c1ccccc1)C(=O)Nc1ccc(Br)cc12 (some centres not stated)	3.19% (active)
COc1ccc(C(=O)Nc2ccc(-c3ccc4c(c3)NC(=O)/C4=C\c3ccc[nH]3)cc2)cc1	-31.9% (active)
O=C(Nc1ccncc1)c1ccc(-n2c(=O)[nH]c3ccccc3c2=O)cc1	92.3%
O=C(NO)c1ccc(-c2nc3ccc4[nH]ncc4c3c3c2CCCC3)cc1	-20.8% (active)

These molecules were tested on HCT-116 colon in the same assay as above. Conditions: 10 µM.

SMILES	growth
O=S(=O)(c1ccc(Cl)cc1)c1nc(-c2ccccc2)oc1S(=O)(=O)c1ccc(Cl)cc1	58.9%
O=[N+]([O-])c1ccc(-c2nc(-c3ccccc3)c(-c3ccccc3)n2-c2ccc(S(=O)(=O)Nc3ncccn3)cc2)cc1	30.6%
Cc1cc(C(F)(F)F)ccc1C(=O)Nc1sc2c(c1C#N)CCC(=O)C2	5.39% (active)
Cc1ccn2c(C(=O)c3ccccc3)cc(-c3cc(-c4ccc(N(C)C)cc4)c(C#N)c(N)n3)c2c1	63.4%
COc1ccc2ncc(C#Cc3cncc(C(=O)Nc4ccc(CN5CCN(C)CC5)c(C(F)(F)F)c4)c3)n2n1	-43.6% (active)
CN1CCN(Cc2ccc(C(=O)Nc3cccc(Nc4ccc5cc(O)ccc5n4)c3)cc2C(F)(F)F)CC1	1.51% (active)
O=C(c1ccc(Cl)cc1)C1[C@H](c2ccccc2Br)[C@@H](c2ccccc2)NC12C(=O)Nc1ccc(Cl)cc12 (some centres not stated)	7.63% (active)
